Screens deposited in PubChem BioAssay by National Center for Advancing Translational Sciences (NCATS).
Most compounds without a hit are left out; they make up all but 1.2% or so of the library.
RXFP1 ag: qHTS Assay for Agonists of the Relaxin Receptor RXFP1; 370,000 tested, 0.3% active; HEK293T-RXFP1 cAMP TR-FRET, 30 min; response scale: percent of porcine relaxin response, buffer zero; Potency, µM (top dose mostly 57.5 µM), actives largely listed as activators; Relaxin receptor 1 (Homo sapiens), Q9HBX9; AID 2676, 2010; active = well fitted activation curve with a large enough effect; inconclusive = small, poorly fitted or top-dose-only effect; note: nearly all actives have a fitted effect of over 60% in size
Target sequence (Q9HBX9 whole entry, looked up): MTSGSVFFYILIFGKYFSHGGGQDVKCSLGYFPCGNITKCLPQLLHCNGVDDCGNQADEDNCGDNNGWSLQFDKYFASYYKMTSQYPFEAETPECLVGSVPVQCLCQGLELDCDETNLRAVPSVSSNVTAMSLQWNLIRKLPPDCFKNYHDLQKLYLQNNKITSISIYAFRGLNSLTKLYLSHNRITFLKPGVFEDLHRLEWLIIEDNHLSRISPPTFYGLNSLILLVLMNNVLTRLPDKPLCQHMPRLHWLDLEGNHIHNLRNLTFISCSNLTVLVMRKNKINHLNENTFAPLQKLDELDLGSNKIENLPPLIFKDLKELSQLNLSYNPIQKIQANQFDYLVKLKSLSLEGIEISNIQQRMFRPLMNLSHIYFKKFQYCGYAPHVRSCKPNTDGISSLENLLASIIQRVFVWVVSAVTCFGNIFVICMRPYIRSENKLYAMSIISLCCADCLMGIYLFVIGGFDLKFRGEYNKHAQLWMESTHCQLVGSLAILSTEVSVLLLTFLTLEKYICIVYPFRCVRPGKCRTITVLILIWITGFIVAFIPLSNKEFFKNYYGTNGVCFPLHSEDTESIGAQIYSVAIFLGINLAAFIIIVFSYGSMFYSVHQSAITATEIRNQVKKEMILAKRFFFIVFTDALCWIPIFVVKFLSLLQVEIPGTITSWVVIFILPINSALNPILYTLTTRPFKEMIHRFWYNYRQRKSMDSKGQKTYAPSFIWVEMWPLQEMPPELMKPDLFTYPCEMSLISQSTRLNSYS
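Agonist response is measured as cAMP accumulation in an RXFP1-transfected HEK293T line under PDE4 inhibition. Values are scaled between buffer-only and 29 nM porcine relaxin, and EC50s come from standard Hill equation fits.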
gsp antagonist: qHTS for Antagonists of gsp, the Etiologic Mutation Responsible for Fibrous Dysplasia/McCune-Albright Syndrome: qHTS; Potency, µM (titrated, usually from 76.9 µM), most hits filed as inhibitors; 340,000 tested, 0.4% active; gsp-mutant cells, cAMP HTRF, 30 min; calls by dose curve; cell line not stated here;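 note: intracellular cAMP measured with PDE inhibitor Ro 20-1724 present during compound exposure; nearly all actives have a fitted effect of over 65% in size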
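Cells, 2000/well, grown 16–24 h in DMEM 10% FBS with 0.5 mg/ml G418, then compounds plus […] (300 uM addition stock), 30 min at 37C. cAMP read by HTRF (cAMP-d2 and anti-cAMP antibody-K in lysis buffer) after 30 min RT.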
gsp agonist: qHTS for Agonist of gsp, the Etiologic Mutation Responsible for Fibrous Dysplasia/McCune-Albright Syndrome: qHTS; gsp mutant cells, cAMP HTRF, 30 min; Potency, µM (doses to about 76.9 µM), actives largely listed as activators; 340,000 tested, 0.13% active; AID 624287, 2012; active = well fitted activation curve with a large enough effect; inconclusive = small, poorly fitted or top-dose-only effect, or another doubt; inactive = no such curve, though single readings can be large or run the other way; cell line not stated here;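 note: phosphodiesterase inhibitor Ro 20-1724 added with compounds to block cAMP breakdown; nearly all actives have a fitted effect of over 60% in size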
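Cells in DMEM/10% FBS with G418 were pretreated with compounds in DMSO plus […] (300 uM stock) for 30 min at 37C. cAMP was measured by HTRF (cAMP-d2 plus anti-cAMP antibody-K) after 30 min at room temperature.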
RXFP1 antagonist: qHTS Assay for Antagonists of the Relaxin Receptor RXFP1; 350,000 tested, 0.59% active; Relaxin receptor 1 (Homo sapiens), Q9HBX9; activity change, negative = inhibition, % at 57.5 µM; AID 1259400, 2018; HEK293-RXFP1, relaxin-stimulated cAMP HTRF, 30 min; active compounds read low;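 active = activity change of -60% or lower, but not beyond a set lower limit; inconclusive = change between -60% and -40%, or beyond the set limit; inactive = change above -40%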
Akt phos inh: HTS Assay for Inhibitors of Akt Phophorylation: Primary Screen | Neuro2A IGF-stimulated pAkt S473 HTRF, 20 min; active compounds read low | activity change, % for hits at 50 µM | 360,000 tested, 0.32% active | AID 651550, 2012; in the data active = activity change below about -80%; inconclusive = mostly about -51% to -80%
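Neuro2A cells (4,500/well, DMEM with 0.5% FBS) were treated with compound at a single 50 µM final concentration, stimulated with 6 nM IGF for 20 min at 37 °C, and lysed. Phospho-Akt Ser473 was read by HTRF as 665/615 ratio ×10^4.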
Hits are given with their value; n = inactive; u = inconclusive; x = no result shown; ! = a repeat was not active; [ ] = remark or other dose.

SMILES | RXFP1 ag | gsp antagonist | gsp agonist | RXFP1 antagonist | Akt phos inh
CCOc1ccc(CCNC(=O)CCCn2c(=O)c3cccn3c3cccnc32)cc1OCC | u | u | n | -95.6! | x
Cc1ccc(C)c2nc(SCC(=O)NCc3cccs3)c(C#N)cc12 | u | n | n | n | n
COc1ccc(OC)c(/C=C2\SC(=S)N(NS(=O)(=O)c3ccccc3)C2=O)c1 | n | 18µM | u | n | n
Cc1nc(-c2ccc(OCC(C)C)c(C#N)c2)sc1C(=O)O | x | x | x | n | x
CN(CC(=O)Nc1ccc(F)c(F)c1F)C(=O)CCc1nc2sc3c(c2c(=O)[nH]1)CCCC3 | n | n | n[15.4 µM] | -63 | n
Cc1c(C(=O)Nc2cccc(Cl)c2)c2ccccn2c1CCc1ccncc1 | n | 28µM | n[15.4 µM] | n | n
COC(=O)c1c(NC(NC(=O)CC(C)C)C(Cl)(Cl)Cl)sc2c1CCC2 (stereo unspecified) | n | u | n | x | n
Cc1ccccc1OCC(=O)Nc1ccc2nc(SCC(=O)N3CCCC3)sc2c1 | n | x | x | -86 | x
CCOc1ccc(Cn2nnc(C(=O)NCc3ccc(OC)cc3)c2N)cc1 | 31.6µM | n | n | x | n
CCCC(=O)NC(c1ccccc1Cl)c1ccc2cccnc2c1O (stereo unspecified) | n | n | n | -82 | n
CC(=O)/C(N=Nc1c(C)n(C)n(-c2ccccc2)c1=O)=C(\C)O | n | n | 11µM | n | n
COc1ccc(NC(=O)Nc2ccc3c(c2)N(C)C(=O)CS3)cc1OC | n | n | n | x | n
CCOC(=O)C1C(=O)CC(C)(O)C(C(=O)OCC)C1c1cccs1 (stereo unspecified) | n | n | n | n | -109%
O=C(NCc1ccc(F)cc1)c1cc(Sc2ccc(F)cc2F)nc2ccccc12 | n | x | x | n | x
O=c1cc(-c2ccccc2)n2c(SCc3ccc(Br)cc3)nnc2[nH]1 | n | x | x | n | x
O=C1N/C(=N/NC(=O)c2cccc3ccccc23)S/C1=C\c1ccccc1OCc1ccccc1 | n | 28µM | u | u | n
CCCn1c(/C=C/c2ccccc2)nc2ccccc21 | n | u | n | -86! | n
COc1ccc(-c2csc(N(CCCN(C)C)C(=O)c3ccc(C(C)(C)C)cc3)n2)cc1 | n | n | n[15.4 µM] | -65 | n
Cc1ccc(-c2cc(-c3nnc(SCC(=O)N(C)CCC#N)n3N)c3ccccc3n2)cc1 | n | n | n | n | -115%
CC(C)NC(=O)/C(C#N)=C/c1cccc(NC(=O)c2ccccc2Cl)c1 | n | n | n[15.4 µM] | -63 | n
N=C1/C(=C/c2cccs2)C(=O)N=C2SN=C(SCc3ccccc3)N12 | n | 32µM | n | n | n
Cc1cc(N/N=C\c2ccccc2)nc(-c2ccccc2O)n1 | n | n | n[15.4 µM] | n | n
C=CCSc1nnc2c(n1)OC(c1c(C)[nH]n(-c3ccccc3)c1=O)Nc1ccccc1-2 (stereo unspecified) | n | 25µM | n | n | n
CCCc1cc(=O)[nH]c(SCC(N)=O)n1 | n | n | n | n | -125.2%
CC(C)CSC1=NSC2=NC(=O)/C(=C\c3cccs3)C(=N)N12 | n | n | n[15.4 µM] | n | n
SMILES | RXFP1 ag | gsp antagonist | gsp agonist | RXFP1 antagonist | Akt phos inh
O=C1C=CC2(O[C@H](c3ccccc3)[C@@H](c3ccccc3)O2)[C@H](Sc2ccccc2O)C1 | x | n | n | -99 | n
Cc1sccc1Br | x | x | x | n | x
Cc1ccc(-c2nc3ccc(C(=O)O)cc3nc2-c2ccc(C)cc2)cc1 | n | u | n | n | -123.3%
Cc1cc(NC(=O)CSc2ccc3nnc(-c4ccccn4)n3n2)no1 | n | n | 6.3µM | x | n
CCOc1cccc(/C=C2/NC(=O)N(CC(=O)Nc3cccc(C)c3)C2=O)c1O | n | n | u | -77 | n
Cc1ccccc1C(=O)Nc1cccc(NC(=O)c2ccc(C(C)(C)C)cc2)c1 | n | x | x | n | x
CC[N+](CC)(CCCCS(=O)(=O)[O-])CCNP1(=O)C=C(c2ccccc2)OC(c2ccccc2)=C1 | 15.8µM | n | u | n | n
Cc1cc(OCCSc2nnc(-c3cccs3)n2C)ccc1Cl | n | 35µM | n | n | n
C=Cc1ccc(Cn2c(=O)cc(C)c3c(C)nn(C)c32)cc1 | n | x | x | n | x
CN(CC(=O)Nc1cccc(F)c1)C(=O)CSc1ccc(Br)cc1 | n | n | n[15.4 µM] | -72 | n
COc1ccccc1Oc1ccc2c(c1)C(=O)N(c1cccc3ncccc13)C2=O | n | u | n[15.4 µM] | -88.9 | n
CCOC(=O)C1CCCN(c2nc3c(S(=O)(=O)c4ccc(C)c(C)c4)nnn3c3ccc(Cl)cc23)C1 (stereo unspecified) | n | x | x | n | x
Oc1ccccc1Nc1nc(NCc2ccccc2)c2ccccc2n1 | n | u | n[15.4 µM] | -79.0 | n
CCOc1ccc(NC(=O)Cn2cc(C(=O)c3ccc(CC)cc3)c(=O)c3ccc(C)nc32)cc1 | n | x | x | n | x
CC(=O)OCC(=O)Nc1cc(C#N)cc(NC(=O)COC(C)=O)c1Cl | x | x | x | n | x
CCOc1ccc(NC(=O)c2nn(C)c3c2COc2ccccc2-3)cc1 | n | x | x | n | x
O=C(CCc1nc2cccnc2n1Cc1ccccc1)NCc1cccc(Cl)c1 | n | x | x | n | x
CC1CCN(c2ccc(-c3cccc(NS(=O)(=O)c4cccs4)c3)nn2)CC1 | n | x | x | n | x
O=C(O)CC/C(=N\Nc1ccc([N+](=O)[O-])cc1)c1ccccc1 | n | 31.6µM | n[15.4 µM] | n | n
COc1ccc(CCC(=O)NCc2ccc3c(c2)CCN3C(=O)c2ccccc2)cc1 | n | x | x | n | x
CC(C)C(NS(=O)(=O)c1ccc2c(c1)oc(=O)n2C)C(=O)N1CCN(c2cccc(Cl)c2)CC1 (stereo unspecified) | n | x | x | x | x
CCOc1ccc(S(=O)(=O)Nc2cccc(OC)c2)c2cccnc12 | n | x | x | x | x
Cc1noc2ncnc(N3CCN(c4cccc(Cl)c4)CC3)c12 | n | 35µM | n | n | n
Oc1ccc(/C=N/n2c(-c3ccco3)csc2=Nc2cccnc2)c(O)c1 | n | u | n[15.4 µM] | -61.5 | n
COc1ccc(CCNC(=O)C(=O)NCC(c2ccco2)S(=O)(=O)c2cccs2)cc1 (stereo unspecified) | n | x | x | n | x
CCC(C(=O)Nc1ccsc1C(=O)OC)c1ccccc1 (stereo unspecified) | n | u | n[15.4 µM] | -63 | n
O=C1c2cccc3cccc(c23)C(=O)N1Cc1cccnc1 | n | n | n[15.4 µM] | n | n
CCOC(=O)c1ccc(NC(=O)c2ccc(=O)n(Cc3cccc(C)c3)c2)cc1 | n | x | x | x | x
CCN(CC(=O)NCc1ccc(Cl)cc1)C(=O)CSc1ccc(Br)cc1 | n | 39.8µM | n | n | n
